Screens as filed in PubChem BioAssay.
Sampled rows, rich in hits. Any-hit rate of the full collection: about 3.3%.
FAK blocker: FAK kinase inhibitors, primary screen, biochemical | AID 727, 2007 | biochemical FAK kinase activity assay | inhibition, %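 (tested at 7 µM)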 | hit rate 0.84% among 97,000; in the data active = inhibition above about 19%;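 also: 0% = DMSO and 100% = reference compound high control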
ERb coact inh: inhibitors of ERβ-SRC1 coactivator interaction, primary screen, biochemical, TR-FRET, ERβ LBD, SRC-1 peptide; hit rate 1.3% among 86,000; TR-FRET ER-beta LBD / SRC1-Cy5 peptide binding; receptor agonist-loaded with 1 µM estradiol; inhibition, % at 25.6 µM;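 active = compounds whose percent inhibition of the receptor-coactivator binding signal exceeds about 50% in the single-dose screen, limit read from the data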;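 also: 0% = receptor plus peptide wells without compound and 100% = peptide-only wells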
Smad3 inh: Smad3/FoxH1 peptide binding inhibitors, primary screen, biochemical, TR-FRET. Mothers against decapentaplegic homolog 3 (Homo sapiens), P84022. hit rate 0.29% among 88,000. TR-FRET Smad3/Dy647-FoxH1 peptide binding, europium anti-His. inhibition, % at 25 µM;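 active = compounds that reduce the energy-transfer binding signal between the protein and its labelled peptide by more than half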;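 also: 0% = Smad3 plus labelled peptide maximal FRET and 100% = peptide-only background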
Target sequence (P84022 whole entry, looked up): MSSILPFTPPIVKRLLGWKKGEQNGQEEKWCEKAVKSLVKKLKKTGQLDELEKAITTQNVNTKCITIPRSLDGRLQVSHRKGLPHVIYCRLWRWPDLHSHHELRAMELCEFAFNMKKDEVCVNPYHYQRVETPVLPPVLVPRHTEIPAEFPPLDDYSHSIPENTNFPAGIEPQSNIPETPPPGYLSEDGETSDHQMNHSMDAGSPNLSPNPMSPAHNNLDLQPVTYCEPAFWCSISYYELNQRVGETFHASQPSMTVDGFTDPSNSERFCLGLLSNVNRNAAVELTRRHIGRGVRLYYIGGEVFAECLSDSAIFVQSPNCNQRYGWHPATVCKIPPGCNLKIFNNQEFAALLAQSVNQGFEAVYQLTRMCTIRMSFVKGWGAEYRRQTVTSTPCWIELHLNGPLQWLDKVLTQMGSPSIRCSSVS
ERa SRC1 pot: enhancers of ERα–SRC-1 coactivator binding, primary screen, biochemical, TR-FRET, ERα LBD, low estradiol | Estrogen receptor (Homo sapiens), P03372 | TR-FRET ERalpha-LBD/SRC-Cy5 coactivator binding, 2 h; 100 = basal binding, no effect | coactivator binding (% of control), % at 25.6 µM | hit rate 1.3% among 86,000 | AID 639, 2007; in the data active = activity above about 200%;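 also: binding measured in presence of low estradiol as agonist stimulus; 0% = peptide alone without receptor and 100% = receptor with peptide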
ERa coact inh: ERα–SRC-1 coactivator interaction inhibitors, primary screen, biochemical, TR-FRET, ERα LBD, estradiol-bound. TR-FRET ER-alpha LBD / SRC-1 peptide. hit rate 1.7% among 86,000. Estrogen receptor (Homo sapiens), P03372. AID 629, 2007. inhibition, % at 25.6 µM; in the data active = inhibition above about 50%;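 also: 0% = receptor plus peptide control and 100% = peptide only without receptor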
Active calls of the source: *; [ ] = remark or other dose.

Results for Nc1ncnc2c1ncn2[C@H]1O[C@@H](C(=O)OCCO)[C@H](O)[C@H]1O ?
Smad3 inh: 16.7

What do the screens show for `c1ccc(Cc2nnc3sc(-c4ccco4)nn23)cc1`?
FAK blocker: 9.2; ERb coact inh: 59.1*; Smad3 inh: -6.0; ERa SRC1 pot: 73.7; ERa coact inh: 64.2*[fluorescence artefact?]

How did CCOC(=O)COn1c(=O)c(=O)n(OC)c2ccccc21 do in these assays?
FAK blocker: -0.2; ERb coact inh: 18.4; Smad3 inh: 1.2; ERa SRC1 pot: 101.1; ERa coact inh: 14.3

How did COc1ccc(C2(O)CCN(C(=O)NC3CCCCC3)CC2)cc1 do in these assays?
FAK blocker: -7.0; ERb coact inh: -4.0; Smad3 inh: -12.4; ERa SRC1 pot: 123.7; ERa coact inh: -1.5

What do the screens show for `C[N+](C)(C)[C@@H](C1=CCCC1=O)c1ccccc1`?
Smad3 inh: 43.7

Results for CN1C(=O)CC(C(=O)O)SC1=Nc1cc(Cl)c(O)c(Cl)c1 (stereo not given) ?
FAK blocker: -1.5; ERb coact inh: 53.8*; Smad3 inh: 7.5; ERa SRC1 pot: 43.4; ERa coact inh: 43.3

What do the screens show for `N#Cc1cc2ccccc2nc1SCC(=O)Nc1ccc(S(=O)(=O)N2CCCC2)cc1`?
FAK blocker: -7.4; ERb coact inh: 23.4; Smad3 inh: 1.3; ERa SRC1 pot: 288.7*[fluorescence artefact?]; ERa coact inh: 15.7

How did Cc1nn(C)c(C)c1NC(=O)CSc1nc(-c2ccccc2Cl)nc2c1cnn2-c1ccccc1 do in these assays?
FAK blocker: -57.8; ERb coact inh: 48.6; Smad3 inh: -19.4; ERa SRC1 pot: 161.8; ERa coact inh: 73.5*[fluorescence artefact?]

What do the screens show for `C=C(C)COc1ccc2c(c1)CC[C@@H]1[C@H]3C/C(=N/O)C(=O)[C@]3(C)CC[C@@H]21`?
Smad3 inh: 14.2

How did O=C(CSc1ncnc2c1oc1ccccc12)Nc1ccccc1C(F)(F)F do in these assays?
ERb coact inh: 28.7; Smad3 inh: -6.8; ERa SRC1 pot: 720.7*[fluorescence artefact?]; ERa coact inh: 23.1

What do the screens show for `Cc1cc(N=Cc2c(CO)cnc(C)c2O)c(N=Cc2c(CO)cnc(C)c2O)cc1C.[Zn]`?
Smad3 inh: 93.0*

How did C=CCn1c(NC(=O)c2ccccc2)c(C#N)c2nc3ccccc3nc21 do in these assays?
ERb coact inh: 42.1; Smad3 inh: 66.9*; ERa SRC1 pot: 36.2; ERa coact inh: 73.7*[fluorescence artefact?]

Results for CC(=C1C(=O)c2ccccc2C1=O)N1CCN(C/C=C/c2ccccc2)CC1 ?
FAK blocker: -2.3; ERb coact inh: -1.2; Smad3 inh: -8.7; ERa SRC1 pot: 93.2; ERa coact inh: 4.3

What do the screens show for `C[C@@]1(C(=O)O)CCC[C@@H]1C(=O)O`?
Smad3 inh: 14.7

What do the screens show for `O=C(O)CC[C@]1(C(=O)O)CCC(=O)c2ccccc21`?
Smad3 inh: -22.9

What do the screens show for `O=C(CCC(=O)c1cccs1)Nc1nnc(C2CC2)s1`?
FAK blocker: 1.3; ERb coact inh: 41.6; Smad3 inh: -22.8; ERa SRC1 pot: 64.5; ERa coact inh: 52.4*

Results for Nc1c(C(O)(C(F)(F)F)C(F)(F)F)ccc2ccccc12 ?
FAK blocker: -1.8; ERb coact inh: -0.9; Smad3 inh: -8.8; ERa SRC1 pot: 285.8*[fluorescence artefact?]; ERa coact inh: -10.0

How did CCC(=C(c1ccc(OC)cc1)c1ccc(OC)cc1)c1cn(CC(O)CN2CCN(C)CC2)c2ccccc12 (stereo not given) do in these assays?
FAK blocker: 12.7; ERb coact inh: 36.1; Smad3 inh: -0.1; ERa SRC1 pot: 25.9; ERa coact inh: 70.3*[fluorescence artefact?]

What do the screens show for `CCOC(=O)c1ccc(NC(=O)CSc2nnc(CNc3ccc(OC)cc3)n2C)cc1`?
FAK blocker: 0.7; ERb coact inh: 35.2; Smad3 inh: 12.7; ERa SRC1 pot: 92.7; ERa coact inh: 52.3*

How did CCOC(=O)C1CCCN(C(=O)c2ccc(CS(=O)(=O)c3ccc(C)cc3)o2)C1 (stereo not given) do in these assays?
FAK blocker: -7.4; ERb coact inh: 55.2*; Smad3 inh: 12.2; ERa SRC1 pot: 66.2; ERa coact inh: 36.5

What do the screens show for `CCN(CC)c1ccc(-c2nnc(SCC(=O)Nc3ccccc3C#N)n2-c2ccccc2)cc1`?
FAK blocker: 1.0; ERb coact inh: 28.9; Smad3 inh: -4.0; ERa SRC1 pot: 104.0; ERa coact inh: 52.4*[fluorescence artefact?]

What do the screens show for `CN(C)CCCN=c1c2ccccc2n(C)c2[nH]c(=O)n(C)c(=O)c12`?
Smad3 inh: -1.1

What do the screens show for `COc1ccc(-c2c(C#N)c(SCC(N)=O)nc3c2CCCC3)cc1`?
FAK blocker: -0.7; ERb coact inh: 10.5; Smad3 inh: 7.5; ERa SRC1 pot: 284.7*; ERa coact inh: 18.2

What do the screens show for `c1ccc(-c2cc(-c3nn4c(-c5ccco5)nnc4s3)c3ccccc3n2)cc1`?
FAK blocker: 6.0; ERb coact inh: 54.0*[fluorescence artefact?]; Smad3 inh: -4.9; ERa SRC1 pot: 180.4; ERa coact inh: 69.6*[fluorescence artefact?]

What do the screens show for `C/C(N)=C(/C#N)C(=O)CSc1nnc(-c2ccccc2Br)o1`?
FAK blocker: 1.1

Results for O=C(O)NCC1CCCCC1 (tested in a mixture with another compound) ?
Smad3 inh: 4.2

Results for CCOC(=O)C(C(=O)NCCCN1CCOCC1)C1CCCCC1 (stereo not given) ?
FAK blocker: 18.9*; ERb coact inh: -21.0; Smad3 inh: -4.5; ERa SRC1 pot: 102.5; ERa coact inh: -24.6

How did Cc1cc(Cl)nc(NC(=O)CSc2ccc(Cl)cc2)n1 do in these assays?
Smad3 inh: -8.0

Results for Cc1sc2ncnc(NCc3ccco3)c2c1C ?
FAK blocker: 5.6; ERb coact inh: 53.6*; Smad3 inh: 2.1; ERa SRC1 pot: 61.4; ERa coact inh: 58.1*

Results for OCc1ccncc1.OCc1ccncc1.[Cl][Pt]([Cl])([Cl])[Cl] ?
Smad3 inh: -1.2

How did N#Cc1c(NC(=O)C(F)(F)F)sc2c3c(=O)c4ccccc4c(=O)c=3oc3ccccc3c12 do in these assays?
Smad3 inh: 3.0

Results for CSCCOC(=O)c1[nH]c2c(c1C)C(=O)CC(c1ccco1)C2 (stereo not given) ?
ERb coact inh: 50.2*; Smad3 inh: 10.9; ERa SRC1 pot: 121.4; ERa coact inh: 55.8*

How did Cc1ccc(NC2=CC(=O)C(=O)c3ccccc32)cc1 do in these assays?
FAK blocker: 25.7*; ERb coact inh: 3.9; Smad3 inh: 47.5; ERa SRC1 pot: 108.8; ERa coact inh: -7.5
